Source: PubChem BioAssay (EPA / NIEHS)
Active and inactive are the calls of the source. The calls were made as follows: active = hit-call score of the fitted dose curve at least 0.9, where 1 is the maximum; inactive = score below 0.9.

Assays:
Conditions in all cases: mRNA level, 48 h; actives raise or lower the signal
MYC, MYC (gene 4609) = assay: LTEA_HepaRG_MYC: Life Technologies and Expression Analysis (LTEA) Assay for MYC using HepaRG (AID 2283518)
Method in brief: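 HepaRG, ~100,000 cells/well, collagen I; 48 h plating; serum-free induction medium; 48 h dosing, duplicate, 100 uM top, half-log, 0.5% DMSO; total RNA → qRT-PCR MYC; gain/loss fit vs DMSO.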

[1] = read-out: matrix metalloproteinase-3 (MMP3), MMP3 (gene 4314); assay: LTEA_HepaRG_MMP3: Life Technologies and Expression Analysis (LTEA) Assay for matrix metalloproteinase-3 (MMP3) using HepaRG (AID 2283519)
Method in brief: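 qRT-PCR read-out of MMP3 mRNA (normalised to three housekeeping genes) in HepaRG liver cells after 48 h chemical exposure; 8-point half-log series, top 100 uM, 0.5% DMSO vehicle. Bidirectional curve fitting against DMSO baseline.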

[2] = read-out: Paternally Expressed 10 (PEG10), PEG10 (gene 23089); assay: LTEA_HepaRG_PEG10: Life Technologies and Expression Analysis (LTEA) Assay for Paternally Expressed 10 (PEG10) using HepaRG (AID 2283520);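 as to AC50: differentiated HepaRG human liver cells in serum-free induction medium with 0.5% DMSO; PEG10 transcript by qRT-PCR normalised to ACTB GAPDH and POLR2A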
Method in brief: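 Human HepaRG cultures are dosed for 48 h across an eight-point half-log series starting at 100 uM, with 0.5% DMSO as vehicle and baseline. Gain or loss of PEG10 transcript is measured by qRT-PCR and fitted in both directions.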

[3] = read-out: Protein phosphatase 2A (PPP2R4), PTPA (gene 5524); assay: LTEA_HepaRG_PPP2R4: Life Technologies and Expression Analysis (LTEA) Assay for Protein phosphatase 2A (PPP2R4) using HepaRG (AID 2283522)
Method in brief: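 Cells were plated, cultured 48 h, switched to serum-free induction medium, then dosed for 48 h (8 points, max 100 uM, 0.5% DMSO). RNA was isolated and PPP2R4 expression measured by TaqMan qRT-PCR.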

[4] = read-out: Phosphatase and tensin (PTEN), PTEN (gene 5728); assay: LTEA_HepaRG_PTEN: Life Technologies and Expression Analysis (LTEA) Assay for Phosphatase and tensin (PTEN) using HepaRG (AID 2283523)
Method in brief: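 HepaRG, 48 h exposure, 8-pt half-log series from 100 uM top, 0.5% DMSO vehicle, duplicates. Readout: Fluidigm qRT-PCR of PTEN transcript; housekeeping normalization (ACTB, GAPDH, POLR2A). Gain or loss fitted relative to DMSO baseline.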

[5] = read-out: solute carrier (SLC22A1), SLC22A1 (gene 6580); assay: LTEA_HepaRG_SLC22A1: Life Technologies and Expression Analysis (LTEA) Assay for solute carrier (SLC22A1) using HepaRG (AID 2283524);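 as to AC50: differentiated human HepaRG liver cells in serum-free induction medium; TaqMan qRT-PCR normalized to ACTB GAPDH and POLR2A housekeeping genes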
Method in brief: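 qRT-PCR readout (TaqMan, Fluidigm arrays) of SLC22A1 transcript, normalized to three housekeeping genes; bidirectional curve fit relative to 0.5% DMSO vehicle. Differentiated human HepaRG cells, 48 h chemical exposure, top concentration 100 uM, half-log steps, eight points.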

[6] = read-out: Pyruvate Dehydrogenase Kinase 4 (PDK4), PDK4 (gene 5166); assay: LTEA_HepaRG_PDK4: Life Technologies and Expression Analysis (LTEA) Assay for Pyruvate Dehydrogenase Kinase 4 (PDK4) using HepaRG (AID 2283525)
Method in brief: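 HepaRG (human liver line), 48 h chemical exposure, 8-pt half-log CRC top 100 uM, 0.5% DMSO vehicle, duplicates. Readout: TaqMan qRT-PCR of PDK4 mRNA, housekeeping-normalized; gain/loss fit relative to DMSO baseline.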

[7] = read-out: NAD(P)H dehydrogenase [quinone] 1 (NQO1), NQO1 (gene 1728); assay: LTEA_HepaRG_NQO1: Life Technologies and Expression Analysis (LTEA) Assay for NAD(P)H dehydrogenase [quinone] 1 (NQO1) using HepaRG (AID 2283526)
Method in brief: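 Transcript induction or suppression is quantified by qRT-PCR in human HepaRG liver cells dosed for 48 hours. Eight half-log concentrations topping at 100 uM are used, with 0.5% DMSO as vehicle and baseline.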

[8] = read-out: Nuclear factor erythroid 2-related factor 2 (Homo sapiens) (UniProt Q16236); assay: LTEA_HepaRG_NFE2L2: Life Technologies and Expression Analysis (LTEA) Assay for Nuclear factor erythroid 2-related factor 2 (NFE2L2) Transcription Factor using HepaRG (AID 2283527)
Method in brief: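 HepaRG, 48 h dosing, 8-pt half-log series from 100 uM in 0.5% DMSO, duplicates. Read-out: NFE2L2 mRNA by qRT-PCR (ACTB/GAPDH/POLR2A normalization). Bidirectional curve fit vs DMSO baseline.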

[9] = read-out: Nuclear factor NF-kappa-B p105 subunit (Homo sapiens) (UniProt P19838); assay: LTEA_HepaRG_NFKB1: Life Technologies and Expression Analysis (LTEA) Assay for Nuclear Factor Kappa B Subunit 1 (NFKB1) using HepaRG (AID 2283521);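 also: differentiated human HepaRG liver cells in serum-free induction medium; TaqMan qRT-PCR transcript normalised to ACTB GAPDH and POLR2A housekeeping genes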
Method in brief: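 Human HepaRG cells receive eight half-log concentrations, highest 100 uM, for 48 h. NFKB1 expression is then quantified by qRT-PCR and analysed for up- or down-regulation relative to 0.5% DMSO vehicle.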

Measured: AC50

Nuclear factor NF-kappa-B p105 subunit (Homo sapiens), sequence (P19838 whole entry, looked up): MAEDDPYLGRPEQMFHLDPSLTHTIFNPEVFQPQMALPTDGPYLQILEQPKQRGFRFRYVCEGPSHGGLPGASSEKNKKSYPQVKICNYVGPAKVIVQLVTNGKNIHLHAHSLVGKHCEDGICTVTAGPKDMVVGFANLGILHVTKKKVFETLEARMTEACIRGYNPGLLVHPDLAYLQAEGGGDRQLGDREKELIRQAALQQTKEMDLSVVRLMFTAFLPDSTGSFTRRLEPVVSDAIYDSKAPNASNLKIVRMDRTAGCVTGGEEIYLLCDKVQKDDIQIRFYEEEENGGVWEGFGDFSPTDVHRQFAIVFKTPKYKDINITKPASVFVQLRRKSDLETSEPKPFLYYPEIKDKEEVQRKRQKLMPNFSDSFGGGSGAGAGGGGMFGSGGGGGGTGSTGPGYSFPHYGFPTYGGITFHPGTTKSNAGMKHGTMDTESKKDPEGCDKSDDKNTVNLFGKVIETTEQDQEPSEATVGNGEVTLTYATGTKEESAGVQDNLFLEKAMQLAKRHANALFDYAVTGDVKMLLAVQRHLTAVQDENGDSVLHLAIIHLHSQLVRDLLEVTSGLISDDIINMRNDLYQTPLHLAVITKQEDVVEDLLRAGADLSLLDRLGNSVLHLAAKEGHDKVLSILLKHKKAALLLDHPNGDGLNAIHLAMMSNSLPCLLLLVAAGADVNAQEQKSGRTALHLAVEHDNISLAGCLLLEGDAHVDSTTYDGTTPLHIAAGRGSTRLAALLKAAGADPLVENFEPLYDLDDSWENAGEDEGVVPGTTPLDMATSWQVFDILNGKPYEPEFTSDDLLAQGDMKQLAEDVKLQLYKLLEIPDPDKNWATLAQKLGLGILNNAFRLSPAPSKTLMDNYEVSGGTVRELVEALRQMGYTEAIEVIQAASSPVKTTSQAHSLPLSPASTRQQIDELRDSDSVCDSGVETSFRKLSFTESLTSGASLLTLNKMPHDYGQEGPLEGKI
Nuclear factor erythroid 2-related factor 2 (Homo sapiens), sequence (Q16236 whole entry, looked up): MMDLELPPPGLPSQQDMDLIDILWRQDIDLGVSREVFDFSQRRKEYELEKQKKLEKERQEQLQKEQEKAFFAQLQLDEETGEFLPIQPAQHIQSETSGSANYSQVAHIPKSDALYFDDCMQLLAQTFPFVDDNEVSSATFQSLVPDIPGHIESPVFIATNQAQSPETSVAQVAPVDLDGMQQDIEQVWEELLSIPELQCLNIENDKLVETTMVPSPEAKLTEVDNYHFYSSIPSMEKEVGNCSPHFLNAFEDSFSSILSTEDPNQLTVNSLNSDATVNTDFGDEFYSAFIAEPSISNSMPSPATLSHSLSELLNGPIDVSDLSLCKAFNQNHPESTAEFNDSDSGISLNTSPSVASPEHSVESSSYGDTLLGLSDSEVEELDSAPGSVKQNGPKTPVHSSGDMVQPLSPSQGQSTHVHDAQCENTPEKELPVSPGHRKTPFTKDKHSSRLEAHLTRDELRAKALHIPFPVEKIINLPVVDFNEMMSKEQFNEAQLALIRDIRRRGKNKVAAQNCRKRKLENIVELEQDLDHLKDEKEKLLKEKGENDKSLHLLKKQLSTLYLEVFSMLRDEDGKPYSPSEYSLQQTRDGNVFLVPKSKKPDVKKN

Nc1ccn([C@@H]2O[C@H](CO)[C@@H](O)[C@@H]2O)c(=O)n1
not listed: [9]
inactive: all other assays above

O=C(NO)C1(NS(=O)(=O)c2ccc(Oc3ccc(F)cc3)cc2)CCOCC1
active: MYC, MYC (gene 4609) 78.5 µM | [2] 68.4 µM | [5] 80.7 µM | [6] 80 µM
inactive: all other assays above

OC[C@H]1O[C@@H]2O[C@H]3[C@H](O)[C@@H](O)[C@@H](O[C@H]4[C@H](O)[C@@H](O)[C@@H](O[C@H]5[C@H](O)[C@@H](O)[C@@H](O[C@H]6[C@H](O)[C@@H](O)[C@@H](O[C@H]7[C@H](O)[C@@H](O)[C@@H](O[C@H]1[C@H](O)[C@H]2O)O[C@@H]7CO)O[C@@H]6CO)O[C@@H]5CO)O[C@@H]4CO)O[C@@H]3CO
not listed: [9]
inactive: all other assays above

O=S(=O)(O)c1ccc(N=Nc2c(O)ccc3cc(S(=O)(=O)O)ccc23)cc1
inactive: all assays above

c1ccc2c(c1)-c1cccc3c1c-2cc1ccccc13
inactive: [1] | [4] | [7] | [8]
active: MYC, MYC (gene 4609) 2.06 µM | [2] 8.43 µM | [3] 14.3 µM | [5] 18.8 µM | [6] 8.2 µM

CC(C)C(=O)Nc1ccc([N+](=O)[O-])c(C(F)(F)F)c1
active: MYC, MYC (gene 4609) 50 µM | [1] 79.6 µM | [2] 13.5 µM | [5] 45.4 µM | [6] 9.61 µM | [7] 50 µM | [8] 50 µM
inactive: [3] | [4]

CCc1cccc(CC)c1N
not listed: [9]
inactive: all other assays above

CCCc1ccccc1
not listed: [9]
inactive: all other assays above

Cc1ncc([C@@H](CCCCCCc2ccc3c(n2)NCCC3)CC(=O)O)cn1
active: [1] 0.145 µM | [6] 0.317 µM
not listed: [9]
inactive: all other assays above

Cn1c(=O)c2[nH]cnc2n(C)c1=O
inactive: all assays above

OCCNCCO
active: [5] 50 µM | [6] 50 µM
not listed: [9]
inactive: all other assays above

CNC(C)=O
not listed: [9]
inactive: all other assays above

COc1cc(C(C)C)c2c(c1)S(=O)(=O)N(COc1cc(=O)n3cccc(OCCN4CCCCC4)c3n1)C2=O
active: [1] 19.7 µM | [2] 19.5 µM | [4] 22.6 µM | [5] 20.8 µM | [8] 22.8 µM
inactive: MYC, MYC (gene 4609) | [9] | [3] | [6] | [7]

CCCCN1C(=O)[C@@H]([C@H](O)C2CCCCC2)NC(=O)C12CCN(Cc1ccc(Oc3ccc(C(=O)O)cc3)cc1)CC2
inactive: [9]
active: MYC, MYC (gene 4609) 7.67 µM | [1] 0.267 µM | [2] 1.01 µM | [3] 3.88 µM | [4] 2.98 µM | [5] 1.72 µM | [6] 2.61 µM | [7] 4.6 µM | [8] 2 µM

C=CN1CCCC1=O
not listed: [9]
inactive: all other assays above

CC(C)c1nnc2ccc(-c3ocnc3-c3cc(F)ccc3F)cn12
active: [1] 7.09 µM | [5] 15.4 µM
not listed: [8] | [9]
inactive: all other assays above

OC(Cn1cncn1)(Cn1cncn1)c1ccc(F)cc1F
inactive: all assays above

O=C(O)c1cccc(C(=O)O)c1
not listed: [9]
inactive: all other assays above

CCCCCCCC1CCC(=O)O1 (centres undefined)
not listed: [8] | [9]
inactive: all other assays above

CCOC(N)=O
not listed: [9]
inactive: all other assays above

C[C@]12C=CC(=O)C=C1CC[C@H]1[C@@H]3C[C@@H](O)[C@](O)(C(=O)CO)[C@@]3(C)C[C@H](O)[C@@]12F
not listed: [9]
inactive: all other assays above

c1ccc(C(O[C@@H]2CCCN(CCc3ccc4c(c3)OCO4)C2)c2ccccc2)cc1
active: MYC, MYC (gene 4609) 83.4 µM | [1] 25.2 µM | [2] 13.1 µM | [3] 50 µM | [4] 79.6 µM | [5] 79.2 µM | [6] 73.5 µM | [7] 78.9 µM | [8] 67.8 µM

CC1(C)C(=O)N(Cl)C(=O)N1Cl
not listed: [9]
inactive: all other assays above

NC(=O)N(O)[C@@H]1COc2cc(OCc3ccccc3)ccc21
inactive: all assays above

CCOc1ccc2[nH]cc(C(=O)NCc3ccccc3)c(=O)c2n1
active: [2] 50 µM
not listed: [9]
inactive: all other assays above

OCC(CO)(CO)CO
not listed: [9]
inactive: all other assays above
